Outcome and AC50 data for 24 compounds are collected here from PubChem BioAssay (EPA / NIEHS).

The source made the active and inactive calls. The calls were made as follows: active = hit-call score of the fitted dose curve at least 0.9, where 1 is the maximum; inactive = score below 0.9.

What is called AC50 is the midpoint of the concentration-response curve, whichever way the signal moves.

Test [1] in a line: APR_HepG2_NuclearSize_24hr: Apredica 24-hour HepG2 Assay for Nuclear Size (AID 2282907). The conditions noted are these: high-content imaging, actives raise or lower the signal. The method, boiled down: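 HepG2, 24 hr dosing, 10-pt 0.39–200 uM, duplicates, 0.5% DMSO final; 3.7% formaldehyde fix, 0.5% Triton X-100; Hoechst 33342 nuclear stain; ArrayScan HCS, Cell Cycle analysis → nuclear size; bidirectional fit vs DMSO.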

The nature of test [2]: APR_HepG2_CellLoss_24hr: Apredica 24-hour HepG2 Assay for Cell Loss (AID 2282908).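 As to AC50: fit in both directions so a hit may be cell loss or gain.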 The conditions noted are these: high-content imaging. The method, boiled down: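 10-pt dose, 0.39–200 uM, n=2/plate; DMSO 0.5% v/v final as negative control. Fix 3.7% formaldehyde 30 min RT, permeabilize 0.5% Triton X-100, stain Hoechst 33342 2 ug/mL, image 20x. Nuclear count, bidirectional fit vs DMSO.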

Test [3] is described as follows: APR_HepG2_MicrotubuleCSK_24hr: Apredica 24-hour HepG2 Assay for Microtubule CSK Stabilty (AID 2282909). The settings on record: HepG2 microtubule cytoskeleton imaging, actives raise or lower the signal. The gist of the method: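 Human liver HepG2, 24 h dosing, 0.39–200 uM ×10 conc, dup, 0.5% DMSO. 3.7% formaldehyde fix, 0.5% Triton perm, anti-alpha-tubulin (1:200)/Cy5 secondary + Hoechst. HCS imaging, 6 fields/well; gain/loss fit vs DMSO.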

Test [4] in a line: APR_HepG2_MitoticArrest_24hr: Apredica 24-hour HepG2 Assay for Mitotic Arrest (AID 2282910). The settings on record: high-content imaging, actives raise or lower the signal. The method, boiled down:
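HepG2 human liver cells were exposed to compounds at 0.39–200 uM (10 concentrations, duplicate) in 0.5% v/v DMSO for 24 hr, then fixed and immunostained for phospho-histone H3 with Hoechst 33342. Mitotic arrest came from HCS fluorescent imaging, fitted bidirectionally against DMSO.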

Test [5] is described as follows: APR_HepG2_MitoMembPot_24hr: Apredica 24-hour HepG2 Assay for Mitochondrial Membrane Potential (AID 2282911). The conditions noted are these: imaging, actives raise or lower the signal. The gist of the method: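 Cells are dosed for 24 hr across 0.39 to 200 uM with solvent held at 0.5% DMSO. They are then stained with 250 nM MitoTracker Red CMXRos for 30 min, fixed in 3.7% formaldehyde and imaged.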

Test [6] in a line: APR_HepG2_MitoMass_24hr: Apredica 24-hour HepG2 Assay for Mitochondrial Mass (AID 2282912). The settings on record: high-content imaging, actives raise or lower the signal. The gist of the method:
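Mitochondrial mass is read as MitoTracker Red fluorescence intensity from automated imaging, with bidirectional curve fitting relative to DMSO. HepG2 cells received compound (0.39–200 uM, 0.5% DMSO final) for 24 hr and were dye-loaded (250 nM, 30 min) before formaldehyde fixation.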

The nature of test [7]: APR_HepG2_CellCycleArrest_72hr: Apredica 72-hour HepG2 Assay for Cell Cycle Arrest (AID 2282914). The settings on record: high-content imaging, actives raise or lower the signal. The method, boiled down: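 Read-out is Hoechst-stained nuclear DNA content measured by automated fluorescence imaging (20x, six images per well), fitted in both directions relative to DMSO. Human HepG2 liver cells received 0.39–200 uM compound for 72 hr at 0.5% v/v DMSO.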

Test [8] in a line: APR_HepG2_CellLoss_72hr: Apredica 72-hour HepG2 Assay for Cell Loss (AID 2282915). The conditions noted are these: high-content imaging. The method, boiled down:
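HepG2 cells were exposed for 72 hr to compounds at 0.39–200 uM (ten concentrations, duplicate) in 0.5% v/v final DMSO. Nuclei were stained with Hoechst 33342 after 3.7% formaldehyde fixation, imaged at 20x, and counted; fits bidirectional versus DMSO.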

Take `CCCCCCC(C=O)=Cc1ccccc1`: the result in test [1], in test [2], in test [3], in test [4] and in test [5] was inactive. In addition, the AC50 is 53.5 µM (active) in test [6], 57 µM (active) in test [7] and 50.2 µM (active) in test [8].

On to `S=c1[nH]c2ccccc2s1`, for which the result in test [1], in test [2], in test [3], in test [4], in test [6] and in test [7] was inactive. In test [8], the result was inactive. Also, the AC50 in test [5] was 86.5 µM (active).

`NC(=Nc1ccccc1)Nc1ccccc1`: the compound was called inactive in test [1], in test [2], in test [3], in test [5], in test [6] and in test [7]. Further, the AC50 in test [4] is 21.7 µM (active); in test [8] it was 18.1 µM (active).

As to `C=CCCCCCCCCCCCC`, the outcome in test [1], in test [3], in test [4], in test [5], in test [6] and in test [7] was inactive. Also, the AC50 in test [2] was 52.7 µM (active); in test [8] it was 87.6 µM (active).

As to `NC1CCCCC1`, the outcome in test [1], in test [2], in test [3], in test [4], in test [5] and in test [6] was inactive. Also, the outcome in test [7] and in test [8] was inactive.

As to `CN(C)C(=O)NC1(c2ccccc2)CCN(CCC[C@]2(c3ccc(Cl)c(Cl)c3)CCCN(C(=O)c3ccccc3)C2)CC1`, the compound was classed as inactive in test [1], in test [5] and in test [7]. Moreover, the AC50 in test [2] is 24.9 µM (active); in test [3], 8.32 µM (active); in test [4], 16.3 µM (active); in test [6], 15.4 µM (active); in test [8] it was 16 µM (active).

Regarding `Nc1nc(=S)c2[nH]cnc2[nH]1`, the result in test [1], in test [3], in test [4], in test [5] and in test [6] was inactive. For the same compound, the half-maximal activity concentration (AC50) in test [2] is 21.4 µM (active); in test [7], 63.2 µM (active); in test [8], 17.9 µM (active).

With `NCCOCCOCCN`, in test [1], the outcome was inactive. The AC50 is 92.3 µM (active) in test [2]; 170 µM (active) in test [3]; 14.3 µM (active) in test [4]; 107 µM (active) in test [5]; 45.3 µM (active) in test [6]; 18.6 µM (active) in test [7]. In addition, the AC50 in test [8] was 16.6 µM (active).

With `C#CC(O)C(CC)CCCC` (configuration not stated), the outcome in test [1], in test [2], in test [3], in test [4], in test [5] and in test [6] was inactive. In addition, the compound was called inactive in test [7] and in test [8].

Consider `CC(=O)O`, for which the compound was called inactive in test [1], in test [3], in test [5] and in test [6]. In addition, the AC50 is 112 µM (active) in test [2], 126 µM (active) in test [4], 0.16 µM (active) in test [7] and 49.4 µM (active) in test [8].

As for `CCCCC(CC)COP(=O)(OCC(CC)CCCC)OCC(CC)CCCC` (configuration not stated), the result in test [1], in test [3], in test [5], in test [6] and in test [7] was inactive. Further, the AC50 in test [2] was 37.7 µM (active); in test [4], 48.2 µM (active); in test [8], 37.3 µM (active).

As for `CC1=C(C)S(=O)(=O)CCS1(=O)=O`, the outcome in test [1], in test [2], in test [3], in test [4], in test [5] and in test [6] was inactive. The half-maximal activity concentration (AC50) in test [7] is 42.8 µM (active); in test [8], 37.4 µM (active).

On to `Cc1cc(Cc2ccc(N)c(C)c2)ccc1N`, for which the outcome in test [1], in test [2], in test [3], in test [4], in test [5] and in test [6] was inactive. Further, the AC50 in test [7] was 103 µM (active); in test [8], 77.8 µM (active).

For the compound `O=C(O)c1cccnc1`, the call in test [1], in test [2], in test [3], in test [4], in test [5] and in test [6] was inactive. In addition, the call in test [7] and in test [8] was inactive.

For `O=C1NC(=O)C(c2ccccc2)(c2ccccc2)N1`, the call in test [1], in test [2], in test [3], in test [4], in test [5] and in test [6] was inactive. The outcome in test [7] and in test [8] was inactive.

As for `CSc1ccc(Oc2ccc(S(N)(=O)=O)cc2CN(C)C)cc1C`, the compound was called inactive in test [1], in test [3] and in test [7]. The half-maximal activity concentration (AC50) in test [2] is 131 µM (active); in test [4] it was 88.9 µM (active); in test [5], 100 µM (active); in test [6] it was 100 µM (active); in test [8] it was 108 µM (active).

With `CC(COCC(C)OC(=O)c1ccccc1)OC(=O)c1ccccc1` (configuration not stated), the compound was called inactive in test [1], in test [2], in test [3], in test [4], in test [5] and in test [6]. Besides, the compound was called inactive in test [7] and in test [8].

Regarding `CN(C)CCCN1c2ccccc2Sc2ccc(Cl)cc21`, the AC50 was 129 µM (active) in test [1]; 35 µM (active) in test [2]; 19.7 µM (active) in test [4]; 31 µM (active) in test [6]; 102 µM (active) in test [7]; 33.9 µM (active) in test [8]. Further, the compound was called inactive in test [3] and in test [5].

Consider `O=C(NS(=O)(=O)/C=C/c1cccs1)c1ccc(F)cc1Br`, for which the outcome in test [1], in test [2], in test [3], in test [4], in test [5] and in test [6] was inactive. The compound was called inactive in test [7]. In addition, the AC50 in test [8] is 80.8 µM (active).

Regarding `Cc1c(C)c2c(c(C)c1O)CCC(C)(COc1ccc(CC3SC(=O)NC3=O)cc1)O2` (configuration not stated), the compound was called inactive in test [1], in test [4], in test [6] and in test [7]. Besides, the AC50 is 88.2 µM (active) in test [2], 122 µM (active) in test [3], 96.5 µM (active) in test [5] and 83.8 µM (active) in test [8].

As for `NC=O`, the outcome in test [1], in test [2], in test [3], in test [4], in test [5] and in test [6] was inactive. In addition, the compound was called inactive in test [7] and in test [8].

Turning to `CCCCCCCCCC[N+](C)(C)[O-]`, the result in test [1], in test [3], in test [4], in test [5], in test [6] and in test [7] was inactive. Also, the values for the concentration at half-maximal activity (AC50) in test [2] and in test [8] were 109 µM (active) and 140 µM (active), respectively.

For the compound `Oc1ccc(O)cc1`, the outcome in test [1], in test [2], in test [3], in test [4] and in test [5] was inactive. Also, the AC50 is 51.4 µM (active) in test [6], 100 µM (active) in test [7] and 71.7 µM (active) in test [8].

Take `O=NO`: the call in test [1], in test [2], in test [3], in test [4], in test [5] and in test [6] was inactive. Further, the outcome in test [7] and in test [8] was inactive.
